# Assay results taken from PubChem BioAssay AID1259374 (The Scripps Research Institute Molecular Screening Center, 2018).
# Among all 650,000 compounds or so, about 5,900 (0.91%) were called active. Cut-off read from the data, not from the text of the source: active = inhibition above about 50%; inactive = the rest. For the sample, actives were picked, then their nearest neighbours and some compounds at random.
# Target: Microphthalmia-associated transcription factor (Homo sapiens) (UniProt O75030)
# Assay: MITF inhibitors, primary screen, biochemical, AlphaScreen, human (AID 1259374);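 note: 0% = vehicle wells with protein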
# Conditions: AlphaScreen MITF homodimerization, bead proximity signal; at 2.6 µM; hits give high values
# Microphthalmia-associated transcription factor (Homo sapiens), sequence (O75030 whole entry, looked up): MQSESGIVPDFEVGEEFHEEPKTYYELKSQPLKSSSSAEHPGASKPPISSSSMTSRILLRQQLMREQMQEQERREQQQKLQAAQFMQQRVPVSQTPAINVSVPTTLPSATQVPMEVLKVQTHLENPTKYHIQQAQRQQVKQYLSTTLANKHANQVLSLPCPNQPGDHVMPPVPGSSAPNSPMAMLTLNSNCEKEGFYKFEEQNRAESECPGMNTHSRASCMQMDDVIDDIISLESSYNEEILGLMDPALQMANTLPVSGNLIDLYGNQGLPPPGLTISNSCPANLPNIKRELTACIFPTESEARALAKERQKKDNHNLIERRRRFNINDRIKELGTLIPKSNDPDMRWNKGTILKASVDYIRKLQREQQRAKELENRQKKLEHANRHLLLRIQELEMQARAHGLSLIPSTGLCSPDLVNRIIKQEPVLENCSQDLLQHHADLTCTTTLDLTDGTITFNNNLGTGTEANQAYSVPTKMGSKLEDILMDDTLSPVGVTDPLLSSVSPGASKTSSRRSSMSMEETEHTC
row,Compound,inhibition
1,CCNC(=S)N1CC2CC(C1)c1cccc(=O)n1C2 (stereo not given),-9.28% (inactive)
2,Cc1cc(C=O)c(C)n1Cc1ccco1,3.63% (inactive)
3,N#CC1=C(N)Oc2c(c(=O)oc3ccccc23)C1c1ccc([N+](=O)[O-])s1 (stereo not given),2.54% (inactive)
4,N#Cc1ccc(NC(=O)COc2cc(F)ccc2[N+](=O)[O-])cc1Cl,10.7% (inactive)
5,CCC(C)N1CCN(Cc2ccc(SC)cc2)CC1 (stereo not given),65.1% (active)
6,CC(C)CN(Cc1c(O)ccc2c(=O)c(-c3ccccc3)coc12)CC(C)C,-5.09% (inactive)
7,COc1cccc(CN2CCN(Cc3ccccc3OC)CC2)c1,7.82% (inactive)
8,CCOC(=O)C1C2NC(=S)N(c3ccc(Cl)cc3)C1(C)Oc1ccccc12 (stereo not given),10.8% (inactive)
9,CCOC(=O)C1=C(c2ccccc2)OC(N)=C(C#N)C12C(=O)Nc1ccc(Br)cc12 (stereo not given),2.49% (inactive)
10,CCc1nc2ccccc2c(=O)n1-c1ccccc1,10.7% (inactive)
11,COc1cccc(-n2c(/C=C/c3cccnc3)nc3ccccc3c2=O)c1,-8.02% (inactive)
12,CCCC1=C(C(=O)OC)C2(C(=O)Nc3ccccc32)C(C(=O)OCC)=C(N)O1 (stereo not given),12% (inactive)
13,O=C1CN=C(c2ccc(Br)cc2)c2cc(Br)ccc2N1,-2.48% (inactive)
14,COc1cc(CN2CCN(C)CC2)ccc1O,41.2% (inactive)
15,Cc1cc(C=C2C(=O)NC(=S)NC2=O)c(C)n1-c1ccccc1C(F)(F)F,8.02% (inactive)
16,O=[N+]([O-])c1ccc(N2CCCCC2)c2cccnc12,27.4% (inactive)
17,COc1ccc(CN2CCN(c3ccccc3F)CC2)c(OC)c1,14% (inactive)
18,CCOC(=O)C1=C(N)OC2=C(C(=O)CCC2)C12C(=O)Nc1ccc(Br)cc12 (stereo not given),-1.67% (inactive)
19,CC(C)(CNc1ccc([N+](=O)[O-])c2cccnc12)CNS(=O)(=O)c1ccc(Cl)cc1,0.37% (inactive)
20,COc1cc(CN2CCN(Cc3ccccc3)CC2)cc(I)c1O,-2.51% (inactive)
21,CCN1CCc2nc3ccccc3c(C(=O)O)c2C1,61.5% (active)
22,COc1ccccc1CCNCc1ccc(C)cc1,24.2% (inactive)
23,N#CC1=C(N)Oc2c(c(=O)oc3ccccc23)C1c1ccc(OC(F)(F)F)cc1 (stereo not given),2.42% (inactive)

row,Compound,inhibition
1,COc1ccccc1CN1CCN(c2ccc(F)cc2)CC1,19.3% (inactive)
2,COc1cc(NC(=O)CCc2nc(C3=CCN(C)CC3)no2)cc(OC)c1OC,51.6% (active)
3,C=CCN1C(=O)NC(=O)/C(=C/c2ccc(O)c(OC)c2)C1=O,-1.51% (inactive)
4,COc1ccccc1CN1CCN(Cc2ccc(Br)cc2)CC1,77.5% (active)
5,C(#CC1CC1)CN(C1CCCCC1)C1CCCCC1,83.7% (active)
6,CC(Cc1ccccc1)NC(=O)/C=C/c1ccco1 (stereo not given),7.08% (inactive)
7,CN1CN/C(=N\[N+](=O)[O-])N(Cc2ccco2)C1,-9.51% (inactive)
8,CN1CCN(c2cc3[nH]c(=S)[nH]c3cc2F)CC1,-8% (inactive)
9,CC(c1ccccc1F)n1cc(C(=O)NC2CC2)nn1 (stereo not given),-9.15% (inactive)
10,CC12CCC(=O)C=C1CC[C@@H]1[C@@H]2CCC2(C)[C@@H](O)CC[C@@H]12 (stereo not given in full),3.34% (inactive)
11,CC1CCCC(C)N1C(=O)CN1C2CCC1CC(O)(c1ccccn1)C2 (stereo not given),54.9% (active)
12,COc1ccccc1CN1CCN(C(=O)Cc2ccccc2)CC1,57.1% (active)
13,CCOC(=O)C1=C(N)Oc2cc(C)n(CC)c(=O)c2C12C(=O)N(CC(C)C)c1ccccc12 (stereo not given),4.18% (inactive)
14,Cn1ccnc1C1(O)CC2CCC(C1)N2CC(=O)N1CCc2ccccc2C1 (stereo not given),9.08% (inactive)
15,Cc1ccc(CN2CCN(C(=O)COc3cccc(C)c3)CC2)cc1,43.5% (inactive)
16,CCN1CCN(Cc2ccc(F)cc2F)CC1,1.97% (inactive)
17,CC(Cc1cccc(C(F)(F)F)c1)N1CCOCC1 (stereo not given),12.7% (inactive)
18,O=[N+]([O-])c1ccc(N2CCc3ccccc3C2)c2ccncc12,5.66% (inactive)
19,O=C1NC(=S)NC(=O)C1=Cc1ccc(-c2ccccc2)o1,31.6% (inactive)
20,Cc1cc(/C=C2/C(=O)NC(=O)N(Cc3ccco3)C2=O)c(C)n1-c1ccc(C(=O)O)cc1,80.4% (active)
21,CCC(CC)N1CCN(Cc2ccc(F)cc2)CC1,70.5% (active)
22,c1cncc(CNCCc2c[nH]c3ccccc23)c1,84% (active)
23,CCOC(=O)C1C2NC(=S)N(c3ccc(CC)cc3)C1(C)Oc1c(OC)cccc12 (stereo not given),39.5% (inactive)

row,Compound,inhibition
1,COc1ccc(CN2CCN(Cc3ccccc3)CC2)cc1C,50.8% (active)
2,CSCCC(NC(=O)c1ccco1)C(=O)OCC(=O)Nc1ccc(C#N)c(Cl)c1 (stereo not given),4.56% (inactive)
3,CC[C@@H](C)C(=O)O[C@H]1[C@H](O)[C@H]2[C@@H](CN3C[C@@H](C)CC[C@H]3[C@@]2(C)O)[C@@H]2C[C@]34O[C@]5(O)[C@@H](OC(=O)C(C)(O)C(C)O)CC[C@@]3(C)[C@@H]5[C@@H](OC(C)=O)[C@@H](OC(C)=O)[C@H]4[C@@]21O (stereo not given in full),23.5% (inactive)
4,O=C(CN1CCCC1)c1ccccc1Br,-5.43% (inactive)
5,O=[N+]([O-])c1ccc(CNCCc2c[nH]c3ccccc23)cc1,25.3% (inactive)
6,CC(C)N1CCN(Cc2ccccc2)CC1,41% (inactive)
7,Cc1nn(CC(=O)N2CCC3(CC2)OCCO3)c(=O)c2cccn12,-10.4% (inactive)
8,Fc1cccc(Cl)c1CNC1CN2CCC1CC2 (stereo not given),2.47% (inactive)
9,COC(NC(=O)c1ccco1)C(Cl)(Cl)Cl (stereo not given),17.3% (inactive)
10,CCn1c(C(=O)O)c(CC(=O)N2CCN(Cc3ccccc3)CC2)c2ccccc21,3.77% (inactive)
11,Cc1cccc(-n2c(CN3C(=O)c4ccccc4C3=O)nc3ccccc3c2=O)c1,8.78% (inactive)
12,CS(=O)(=O)c1ccc(CC(=O)N2CCN(C(c3ccccc3)c3ccccc3)CC2)cc1,7.6% (inactive)
13,Fc1ccccc1CN1CCN(Cc2ccccc2F)CC1,75.5% (active)
14,Cc1ccccc1OCC(=O)N1CCN(CCNC(=O)c2ccc3c(c2)OCO3)CC1,-3.05% (inactive)
15,CCN1CCN(Cc2ccc(C(=O)OC)cc2)CC1,-13.2% (inactive)
16,CCC(=O)c1ccc(N2CCN(C)CC2)c(F)c1,-2.65% (inactive)
17,CCN1CCN(Cc2ccc3ccccc3c2)CC1,3.25% (inactive)
18,CC(C)CCn1c(=O)c(C(=O)Nc2nc3ccc(F)cc3s2)c(O)c2ccccc21,9.2% (inactive)
19,CCn1c(=O)n(CC2CS2)c2ccccc21 (stereo not given),-0.54% (inactive)
20,OC(CNC1CN2CCC1CC2)COc1cccc2ccccc12 (stereo not given),18.3% (inactive)
21,c1ccc(-c2ccnc3nc4ccccc4n23)cc1,7.67% (inactive)
22,O=C(COc1ccccc1)N1CCN(Cc2cccc(Oc3ccccc3)c2)CC1,32.3% (inactive)
23,CCCC1(CCC)C(=O)NC(=Nc2ccc(OC)cc2)NC1=O,-6.47% (inactive)

row,Compound,inhibition
1,CN1C(=O)C(=Cc2cn(CC(=O)NCc3ccco3)c3ccccc23)C(=O)N(C)C1=O,0.24% (inactive)
2,CCC(C)N1CCN(Cc2cccc(OC)c2)CC1 (stereo not given),63.5% (active)
3,COc1ccc(CNCCc2c[nH]c3ccccc23)cc1OC,13.6% (inactive)
4,COc1ccc(CN2CCN(C(C)C)CC2)c(OC)c1OC,68.1% (active)
5,CSc1ccccc1NC(=O)CN(C)CC(=O)Nc1ccc(C#N)c(Cl)c1,82.2% (active)
6,Cc1ccc(CN2CCN(Cc3ccccc3[N+](=O)[O-])CC2)cc1,59.3% (active)
7,O=[N+]([O-])c1ccccc1C[N+]12CCC(CC1)C(O)C2 (stereo not given),8.77% (inactive)
8,CN1CCN(Cc2ccc(F)cc2)CC1CCO (stereo not given),-5.75% (inactive)
9,COc1ccc(NC(=O)CN(C)CC(=O)Nc2ccc(C#N)c(Cl)c2)cc1,7.15% (inactive)
10,O=[N+]([O-])c1ccc(O)c(CN2CCN(c3ccccc3)CC2)c1,9.43% (inactive)
11,CN1CCC(N(C)c2ncnc3scc(-c4ccc(Cl)cc4)c23)CC1,51.4% (active)
12,COc1ccc(CN2CCN(c3ccc(C(C)=O)cc3)CC2)cc1,18.3% (inactive)
13,Clc1ccc(CN2CCN(Cc3ccc(Cl)cc3)CC2)cc1,31.9% (inactive)
14,O=[N+]([O-])c1ccccc1CN1CCN(Cc2cccc(F)c2)CC1,51.4% (active)
15,COc1ccc(CN2CCN(C(C)C)CC2)cc1,57% (active)
16,COc1ccccc1N1C(=O)NC(=O)/C(=C\c2ccc(Cl)cc2Cl)C1=O,-0.45% (inactive)
17,Cc1cnc2nc3c(cc2c1)CN(Cc1cccnc1)CC3,-8.7% (inactive)
18,CCOC(=O)C1C2NC(=S)NC1(C)Oc1cc(OC)ccc12 (stereo not given),13.6% (inactive)
19,O=C(CN1C2CCC1CC(O)(c1ccccn1)C2)N1c2ccccc2Sc2ccccc21 (stereo not given),44.9% (inactive)
20,CS(=O)(=O)Nc1ccc(C#N)c(Cl)c1,-2.59% (inactive)
21,Cc1cccc(OCC(=O)N2CCN(Cc3ccccc3)CC2)c1C,13% (inactive)
22,Cc1nc2ccccc2c(=O)n1-c1cccc(Cl)c1,22.4% (inactive)
23,C=CCN1C(=O)NC(=O)/C(=C/c2ccc3c(c2)OCO3)C1=O,11.9% (inactive)

row,Compound,inhibition
1,COc1cc(CN2CCN(c3ccccc3)CC2)cc(OC)c1,5.15% (inactive)
2,COc1ccccc1N1CCN(Cc2cccc(O)c2)CC1,24.7% (inactive)
3,CCOC(=O)C1C2NC(=S)N(c3ccc(F)cc3)C1(C)Oc1c(OCC)cccc12 (stereo not given),55.5% (active)
4,FC1CC2C(Cl)C1NC2(C(F)(F)F)C(F)(F)F (stereo not given),-5.25% (inactive)
5,CCCCn1c(C)c(C(=O)OCC)c2cc(OC(=O)COc3ccccc3)c3ccccc3c21,-5.32% (inactive)
6,O=C1NC(=S)NC(=O)C1=Cc1ccc(OCc2ccccc2)c(C(=O)O)c1,18.7% (inactive)
7,COc1ccc(Cl)cc1C(=O)C1CCCN(Cc2ncc[nH]2)C1 (stereo not given),7.6% (inactive)
8,COc1ccc(CN2CCN(c3ccccc3F)CC2)c(O)c1,21.3% (inactive)
9,c1cc2c(cc1NC1=NCCCS1)OCCO2,2.15% (inactive)
10,CCCN1CCN(C(=O)Cc2nc(-c3ccc(OC)cc3)no2)CC1,1.81% (inactive)
11,Cn1c(SCCOC(N)=O)nnc1-c1ccc([N+](=O)[O-])cc1,5.78% (inactive)
12,CN(CC#CC1CC2CCC1C2)C1CCCCC1 (stereo not given),-0.53% (inactive)
13,O=C1NC(=S)N(Cc2ccco2)C(=O)/C1=C\c1ccc(-c2ccc([N+](=O)[O-])cc2)o1,89.9% (active)
14,Fc1ccc(CN2CCN(c3ccccc3)CC2)cc1F,40.2% (inactive)
15,Fc1ccc(N2CCN(Cc3ccccc3F)CC2)cc1,12.7% (inactive)
16,COc1cccc(CN2CCN(Cc3ccccc3F)CC2)c1,75.4% (active)
17,COc1cccc(CN2CCN(C(=O)COc3ccccc3)CC2)c1OC,43.9% (inactive)
18,C=CCN1C(=O)/C(=C\c2cccn2-c2cccc([N+](=O)[O-])c2)C(=O)NC1=S,44.6% (inactive)
19,CCOC(=O)C1C2NC(=S)N(CC)C1(C)Oc1ccc(Cl)cc12 (stereo not given),65.6% (active)
20,Cc1ccccc1N1C(=O)NC(=O)/C(=C\c2cc(C)n(-c3ccccc3C(=O)O)c2C)C1=O,15.6% (inactive)
21,Cc1ccc(C(O)(C(=O)NNc2cc(Cl)ccc2Cl)c2ccc(C)cc2)cc1,8.08% (inactive)
22,CCOC(=O)C1C2NC(=S)NC1(C)Oc1c(OCC)cccc12 (stereo not given),-1.57% (inactive)
23,COc1ccc(CN2CCN(CCO)CC2)c(OC)c1OC,-8.5% (inactive)
